Only some compounds are listed: those with a hit (about 11% of all), similar ones and a draw of the others.
HEK293 tox = kills HEK 293 cells | Potency, µM (titrated, usually from 115 µM), for inactives: at the top dose activity change, negative = cytotoxicity, hits mostly inhibitors | HEK 293 viability, ATP luminescence (CellTiter-Glo), 48-72 h | 94,000 tested, 6.6% active; further: on the % scale 0 is the no-effect control and ±100 the full control effect; nearly all actives have a fitted effect of over 60% in size
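CellTiter-Glo luminescence (cellular ATP) was read after 48 or 72 hr of compound exposure at 37 degree Celsius. Cells were HEK 293 plated at 250 cells/well.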
Luciferase inh = blocks purified firefly luciferase enzyme activity; P08659; purified P. pyralis luciferase, luminescence, biochemical; Potency, µM (top dose mostly 115 µM), hits mostly inhibitors; 76,000 tested, 2.5% active; further: on the % scale 0 is the no-effect control and ±100 the full control effect; nearly all actives have a fitted effect of over 65% in size
Target sequence (P08659 whole entry, looked up): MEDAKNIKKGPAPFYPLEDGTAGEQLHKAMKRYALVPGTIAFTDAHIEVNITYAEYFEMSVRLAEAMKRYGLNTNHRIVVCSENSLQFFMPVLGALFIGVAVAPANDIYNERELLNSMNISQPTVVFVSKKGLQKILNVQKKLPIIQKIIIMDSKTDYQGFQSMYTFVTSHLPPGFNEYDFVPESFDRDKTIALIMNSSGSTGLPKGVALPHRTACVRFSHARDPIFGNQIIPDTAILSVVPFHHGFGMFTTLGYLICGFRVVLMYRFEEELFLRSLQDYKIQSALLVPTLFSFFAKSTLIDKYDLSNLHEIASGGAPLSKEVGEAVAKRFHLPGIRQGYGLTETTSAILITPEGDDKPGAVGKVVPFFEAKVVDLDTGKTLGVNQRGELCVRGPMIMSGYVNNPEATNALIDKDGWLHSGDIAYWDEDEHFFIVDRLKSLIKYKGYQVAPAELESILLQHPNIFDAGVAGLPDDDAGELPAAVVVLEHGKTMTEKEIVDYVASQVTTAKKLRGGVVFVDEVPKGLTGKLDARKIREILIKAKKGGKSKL
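Luminescence read by CCD imager after adding enzyme (10nM final) to wells holding compound, titrated in qHTS. Substrates 10uM each D-luciferin and ATP; buffer 50mM Tris acetate pH 7.5, 10mM Mg acetate, Tween-20, BSA.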
NIH3T3 tox = cytotoxic compounds in NIH 3T3 cells. NIH 3T3 viability, CellTiter-Glo ATP luminescence, 48-72 h. Potency, µM (doses to about 96.7 µM), without a hit: top-dose activity change, negative = cytotoxicity, usual class: inhibitors. 94,000 tested, 4.3% active. AID 1345082; further: on the % scale 0 is the no-effect control and ±100 the full control effect; nearly all actives have a fitted effect of over 55% in size
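NIH 3T3 cells at 400 cells/well received 23 nL of compound by pintool and were incubated 48 or 72 h at 37 °C. Viability was read as ATP-coupled CellTiter-Glo luminescence.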
NPR1 antag = antagonists of human natriuretic peptide receptor Npr1; HEK293 hNpr1 GloSensor cGMP, ANP-stimulated luminescence; Potency, µM (titrated, usually from 46.3 µM), inactives show at the top dose activity change, negative = inhibition, usual class: inhibitors; 76,000 tested, 1.6% active; AID 1347048; P16066; calls by dose curve; further: on the % scale 0 is the no-effect control and ±100 the full control effect; nearly all actives have a fitted effect of over 60% in size
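HEK293 cells stably expressing human Npr1 and cGMP GloSensor pGS-40F, loaded 2 h with 2% GloSensor reagent, given compound 30 min at room temperature. Luminescence read before and 20 min after 0.1 nM hNppA.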
NPR1 antag cnf = confirmation of human Npr1 natriuretic peptide receptor antagonists | shares compounds with NPR1 antag | 1,400 tested, 76% active | Potency, µM (highest dose often 57.6 µM), for inactives: at the top dose activity change, negative = inhibition, most hits filed as inhibitors | HEK293 hNpr1 cGMP GloSensor luminescence, ANP-stimulated | AID 1347044; calls by dose curve; further: nearly all actives have a fitted effect of over 70% in size
Npr2 selectivity = antagonizes human Npr2, subtype selectivity check | shares compounds with NPR1 antag | HEK293 hNpr2 GloSensor cGMP luminescence, CNP-stimulated | Potency, µM (top dose mostly 57.6 µM), for inactives: at the highest dose activity change, negative = inhibition, most hits filed as inhibitors | 1,400 tested, 67% active | AID 1347046; calls by dose curve; further: nearly all actives have a fitted effect of over 70% in size
FLuc counter = inhibits firefly luciferase, false Npr1 antagonist flag; purified FLuc enzyme, luminescence, Km substrate; 1,400 tested, 0.7% active; shares compounds with NPR1 antag; Potency, µM (doses to about 57.6 µM), for inactives: top-dose activity change, negative = inhibition, usual class: inhibitors; further: 0% is about no effect
GloSensor ctrl = control cell line activity, Npr1 antagonist counter-screen; shares compounds with NPR1 antag; Potency, µM (titrated, usually from 57.6 µM), inactives show at the highest dose activity change, negative = inhibition, hits mostly inhibitors; HEK293 GloSensor cGMP, SNP-stimulated, luminescence; 1,400 tested, 69% active; calls by dose curve; further: on the % scale 0 is the no-effect control and ±100 the full control effect; nearly all actives have a fitted effect of over 70% in size
Numbers without * were called inactive; i = inactive; u = inconclusive; x = not tested or not shown; [ ] = dose if it differs, or a comment. Unless noted, the call rests on the fitted dose curve; in most records, active means well fitted curve in the direction sought with a large enough effect; inconclusive means small, poorly fitted or top-dose-only effect, or another doubt; inactive means no such curve, though single readings can be large; an effect the other way counts as inactive or inconclusive. Potency means the concentration at half of the fitted maximal effect.

SMILES	HEK293 tox	Luciferase inh	NIH3T3 tox	NPR1 antag	NPR1 antag cnf	Npr2 selectivity	FLuc counter	GloSensor ctrl
CN1CCN(Cc2ccc(Nc3cnc4ccc(-c5ccccc5)nn34)cc2)CC1	25µM*	i	u	32µM*	31µM*	31µM*	-4%[86.2 µM]	22µM*
CN(C)c1ccc(C(=O)NC2CCN(c3cc(-c4ccc(Cl)cc4)[nH]n3)CC2)cc1	u	i	-19%	-3%	x	x	x	x
O=C(c1cocn1)N1CCNc2cnc(Nc3cccc(C(F)(F)F)c3)nc2C1	71µM*	i	u	32µM*	35µM*	35µM*	-1%[86.2 µM]	31µM*
COc1ccc(C(=O)N[C@H]2C[C@H]3C(=O)NC[C@@H](CCC(=O)NCc4ccccc4)N3C2)cc1	i	i	-14%	-8%	x	x	x	x
CCCn1c(C)cnc1CC1CCCN(C(=O)c2ccncc2)C1 (stereo not given)	-11%	i	-15%	4%	x	x	x	x
COc1ccc(-c2cc3nc4c(c(=O)n3[nH]2)CN(C(=O)c2ccc3[nH]ccc3c2)CC4)cc1	-30%	u	-12%	-3%	x	x	x	x
O=C(Cc1cccc(F)c1)N1CCC2(CC1)N=C(c1ccc(Cl)cc1)NO2	u	i	u	u	24µM*	u	3%	24µM*
COc1ccccc1-c1n[nH]c2c1CC(=O)N(Cc1ccccc1)C2	u	i	u	-9%[70.6 µM]	x	x	x	x
Cc1ccc(CCNC(=O)c2ccc(Cn3ccn4nc5c(c4c3=O)CCCC5)cc2)cc1	u	i	u	u	x	x	x	x
CC(C)c1ccc(CC(=O)N2CCCc3ncc(C(=O)Nc4ccccc4)cc32)cc1	28µM*	i	28µM*	3.5µM*	5.6µM*	6.3µM*	3%[86.2 µM]	5µM*
CC1CCCCC1Nc1ncnc2c1CN(C1CCCNCC1)C(=O)CN2C (stereo not given)	-1%	x	5%	x	x	x	x	x
COc1ccccc1CC(=O)N1CCN(C(=O)c2nnn3c2COC(c2ccc(C)cc2)C3)CC1 (stereo not given)	u	i	-33%	10µM*	19µM*	19µM*	2%	15µM*
Cc1nn(C(=O)CCCC(=O)N2CCC(CCOc3ccc(F)cc3)C2)c2ccccc12 (stereo not given)	4%	i	-1%	u	x	x	x	x
Cn1cc(-c2ccccc2Oc2ccccc2)c2nc(CO)cn2c1=O	-21%[172 µM]	i	u	0%[70.6 µM]	x	x	x	x
COc1ccc(CN2CC(O)CN([S+](=O)([O-])c3ccc(F)cc3)CC2=O)cc1 (stereo not given)	u	x	-30%	x	x	x	x	x
COc1ccc(CNC(=O)c2cc3n(n2)CC(c2ccc(Cl)cc2)OC3)cc1OC (stereo not given)	u	i	u	u	x	x	x	x
O=C(Nc1cccc(-c2nnc3n2CCCC3)c1)c1ccc2c(c1)OCO2	u	u	-18%	-2%	x	x	x	x
CC(C)c1noc(CC2CCN(C(=O)c3ccc(F)cc3)CC2)n1	u	i	-34%	u	u	u	-1%	u
O=C(CCn1cc(Cl)cn1)N1CCOC(c2ccc(Cl)cc2)C1 (stereo not given)	79µM*	i	-6%	u	u	u	4%	0%
Cc1noc(C)c1CCC(=O)NC1CCCc2c1[nH]c1c(Cl)cccc21 (stereo not given)	u	i	35µM*	-30%	u	u	0%	u
Cc1ccccc1-c1cnc2[nH]cc(CC(=O)N3CCCC3)c2c1	89µM*	i	u	3.5µM*	7.9µM*	11µM*	-5%[86.2 µM]	7µM*
CCC(O)C(=O)N1CCc2onc(-c3ccc(-c4ccccc4)cc3)c2C1 (stereo not given)	u	i	u	11µM*	24µM*	24µM*	u	24µM*
CNC(=O)c1cccc(NC(=O)c2nc(C(O)c3ccccc3F)oc2C)c1 (stereo not given)	79µM*	i	u	35µM*	31µM*	31µM*	2%[86.2 µM]	31µM*
CNC(=O)c1cccc(-c2cnc3[nH]cc(CC(=O)N(C)c4ccccc4)c3c2)c1	45µM*	i	20µM*	28µM*	35µM*	35µM*	-23%[86.2 µM]	40µM*
CCOC(=O)C1(Cc2ccc(Cl)cc2)CCN(C(=O)c2cc(C)oc2C)CC1	20µM*	i	25µM*	13µM*	22µM*	22µM*	-6%	19µM*
SMILES	HEK293 tox	Luciferase inh	NIH3T3 tox	NPR1 antag	NPR1 antag cnf	Npr2 selectivity	FLuc counter	GloSensor ctrl
Clc1ccc(CN2CC[C@H](c3nc4cc(Cl)ccc4o3)C2)cc1	u	u	u	-21%[70.6 µM]	x	x	x	x
CNC(=O)[C@@H]1C[C@@H](n2cc(C(C)(C)NC(=O)c3cccc(Cl)c3)nn2)CN1	-24%	i	u	-2%	x	x	x	x
COc1cccc(NC(=O)c2cnc3c(c2)N(C(=O)Cc2ccc(C(C)C)cc2)CCC3)c1	22µM*	i	u	11µM*	19µM*	19µM*	0%	17µM*
Cn1cc(-c2cnc3[nH]cc(CC(=O)NCc4ccc5c(c4)OCO5)c3c2)cn1	u	i	u	0%[70.6 µM]	x	x	x	x
COc1ccc(C2=NOC3(CCN([S+](=O)([O-])c4cccc(OC)c4)C3)C2)cc1 (stereo not given)	28µM*	i	u	13µM*	24µM*	27µM*	0%	24µM*
O=C1COc2ccc(-c3ccoc3)nc2CN1Cc1ccc(C(F)(F)F)cc1	u	i	79µM*	35µM*	35µM*	35µM*	-1%[86.2 µM]	35µM*
Cc1ccc(C)c(C(=O)Nc2ccc3c(N4CCCC4)ncnc3c2)c1	u	i	u	-2%	x	x	x	x
COc1cc(NC(=O)N[C@H](C)c2onc(-c3ccccc3)c2C(=O)O)cc(OC)c1	-10%[172 µM]	i	u	5%[70.6 µM]	x	x	x	x
CCOc1ccccc1NC(=O)N1CCC2(CC1)CC2c1noc(C)n1 (stereo not given)	-10%	x	-27%	x	x	x	x	x
CC(=O)N1CCN(C(=O)c2nc3sccn3c2-c2cccc(C#N)c2)CC1	-1%	x	i	x	x	x	x	x
CC(=O)N1CCc2cc(S(=O)(=O)CCC(=O)N3CCC(CCOc4ccccc4)C3)ccc21 (stereo not given)	-17%	i	-20%	10µM*	27µM*	u	3%	u

Screening data: PubChem, National Center for Advancing Translational Sciences (NCATS)
